According to PubChem BioAssay (Tox21):
Results filed as inconclusive are left out. Calls of active or inactive are those of the source. Unless noted, calls follow the shape of the dose curve; as a rule, active = well fitted curve in the direction sought with a large enough effect in the repeat runs; inconclusive = weak or mixed curves; inactive = no such curve, though single readings can be large; an effect the other way counts as inactive or inconclusive.

Assays:
[1] = target: Aryl hydrocarbon receptor (Homo sapiens) (UniProt P35869); experiment: qHTS assay to identify small molecule that activate the aryl hydrocarbon receptor (AhR) signaling pathway (AID 743085);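 also: HG2L7.5c1 human HepG2 liver cells with stably integrated DRE-driven firefly reporter; series mostly up to about 70 µM; nearly all actives have a fitted effect of over 15% in size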
Method in brief: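 A multiplexed format paired cell viability (CellTiter-Fluor fluorescence) with AhR-dependent luciferase output (ONE-Glo luminescence) in the same wells of HepG2 DRE-luc cells after 24 h compound exposure at 37C.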

[2] = qHTS assay to identify small molecule that activate the aryl hydrocarbon receptor (AhR) signaling pathway - cell viability counter screen (AID 743086);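 also: HepG2 liver cells carrying the AhR DRE luciferase reporter; series mostly up to about 70 µM; nearly all actives have a fitted effect of over 45% in size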
Method in brief: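 HepG2-AhR-luc (HG2L7.5c1) cells, 4000/well, were preincubated 5 h at 37C, exposed to compound in qHTS format for 24 hr at 37C, then given CellTiter-Fluor for 30 min; viability was read as fluorescence in the reporter wells.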

[3] = target: Peroxisome proliferator-activated receptor gamma (Homo sapiens) (UniProt P37231); experiment: qHTS assay to identify small molecule agonists of the peroxisome proliferator-activated receptor gamma (PPARg) signaling pathway (AID 743094; active = well fitted activation curve with a large enough effect in the signal ratio in the repeat runs, not every such curve was filed as active; the % refers to the signal ratio)
Method in brief: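 Cell-based bla reporter, HEK293H background, PPARg-driven UAS. Pre-incubation 5 h, 37C, 5% CO2. Compound 17 h, 37C. Substrate 1 h RT; fluorescence.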

[4] = target: Peroxisome proliferator-activated receptor gamma (Homo sapiens) (UniProt P37231); experiment: qHTS assay to identify small molecule antagonists of the peroxisome proliferator-activated receptor gamma (PPARg) signaling pathway (AID 743191; calls by dose curve; also: series mostly up to about 63 µM; nearly all actives have a fitted effect of over 30% in size)
Method in brief: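 GeneBLAzer PPARg UAS-bla HEK293H cells carrying a UAS-driven beta-lactamase reporter were plated at 3000 cells/well, preincubated 5 h at 37C, then given compound for 17 h at 37C; LiveBLAzer B/G FRET substrate was read after 1 h at room temperature.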

[5] = qHTS assay to identify small molecule antagonists of the peroxisome proliferator-activated receptor gamma (PPARg) signaling pathway - cell viability counter screen (AID 743194); conditions: Potency: co-treated with 50 nM rosiglitazone; also: nearly all actives have a fitted effect of over 55% in size
Method in brief: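 PPARg-UAS-bla HEK293H cells were plated, rested 5 h at 37 C, then treated with compounds plus rosiglitazone (50 nM final) for 17 h at 37 C; viability was then read by CellTiter-Glo luminescence after 30 min at room temperature.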

[6] = qHTS assay for small molecule agonists of the antioxidant response element (ARE) signaling pathway (AID 743202; active = well fitted activation curve with a large enough effect in the signal ratio in the repeat runs, not every such curve was filed as active; the % refers to the signal ratio)
Method in brief: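 Following a 16 h, 37 C exposure of reporter HepG2 cells (ARE-driven beta-lactamase, 2,000 cells/well) to compounds, FRET substrate was applied for 2 h at room temperature and fluorescence intensity recorded.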

[7] = qHTS assay for small molecule agonists of the antioxidant response element (ARE) signaling pathway - cell viability counter screen (AID 743203; calls by dose curve; also: nearly all actives have a fitted effect of over 55% in size)
Method in brief: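 Measured in the same wells as the beta-lactamase ARE reporter, this read-out is CellTiter-Glo luminescence from HepG2 ARE-bla cells given compounds for 16 hrs.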

[8] = qHTS assay for small molecule activators of the heat shock response signaling pathway - cell viability counter screen (AID 743209); also: nearly all actives have a fitted effect of over 50% in size
Method in brief: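 Same-well multiplex: after 2.5 h room-temperature incubation with LiveBLAzer B/G substrate and fluorescence reading, CellTiter-Glo reagent was added to HSE-bla HeLa cells that had received compound for 5 h at 37 C; luminescence read after 30 min.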

[9] = qHTS assay for small molecule activators of the heat shock response signaling pathway (AID 743210; active = well fitted activation curve with a large enough effect in the signal ratio in the repeat runs, with a control signal flat, not every such curve was filed as active; the % refers to the signal ratio; also: series mostly up to about 63 µM)
Method in brief: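 Heat shock element–beta-lactamase HeLa reporter cells; qHTS with compounds for 5 h at 37 C; detection by FRET substrate fluorescence after 2.5 h at RT.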

[10] = qHTS assay to identify small molecule agonists of the peroxisome proliferator-activated receptor delta (PPARd) signaling pathway - cell viability counter screen (AID 743211); also: nearly all actives have a fitted effect of over 55% in size
Method in brief: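 Tox21 library compounds, delivered in DMSO, were incubated 17 h with PPARd-bla HEK293H cells; cytotoxicity was taken from CellTiter-Glo luminescence read 30 min after reagent addition.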

[11] = target: Peroxisome proliferator-activated receptor delta (Homo sapiens) (UniProt Q03181); experiment: qHTS assay to identify small molecule agonists of the peroxisome proliferator-activated receptor delta (PPARd) signaling pathway (AID 743212; calls by dose curve)
Method in brief: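 Beta-lactamase reporter read by fluorescence (LiveBLAzer B/G FRET, 2 h, room temperature). Test agents, in DMSO, incubated at 37 C with PPARd-bla HEK293H cells.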

[12] = qHTS assay to identify small molecule antagonists of the peroxisome proliferator-activated receptor delta (PPARd) signaling pathway - cell viability counter screen (AID 743213); also: nearly all actives have a fitted effect of over 50% in size
Method in brief: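 PPARd-bla HEK293H cells (3000/well) got compound plus 300 nM L165041 agonist for 17 h at 37 C. Viability in the same wells came from CellTiter-Glo luminescence after 30 min at room temperature.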

[13] = target: Peroxisome proliferator-activated receptor delta (Homo sapiens) (UniProt Q03181); experiment: qHTS assay to identify small molecule antagonists of the peroxisome proliferator-activated receptor delta (PPARd) signaling pathway (AID 743215; active = well fitted inhibition curve with a large enough effect in the signal ratio in the repeat runs, not every such curve was filed as active; the % refers to the signal ratio;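 also: cells stimulated with agonist L165041 at 300 nM final during compound exposure; series mostly up to about 62 µM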)
Method in brief: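 Fluorescence from cleaved LiveBLAzer B/G FRET substrate (2 h, room temperature) reports PPARd-driven beta-lactamase in HEK293H UAS-bla cells. Cells had been treated 17 h at 37 C with compound plus 300 nM final L165041.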

[14] = qHTS assay to identify small molecule agonists of the farnesoid-X-receptor (FXR) signaling pathway - cell viability counter screen (AID 743218); also: nearly all actives have a fitted effect of over 45% in size
Method in brief: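 Readout: CellTiter-Glo luminescence, 30 min RT, multiplexed after the FXR-bla FRET reading. HEK 293T FXR-UAS-bla cells received compound 5 h post-plating and were incubated 16 h at 37 C.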

[15] = target: Vitamin D3 receptor (Homo sapiens) (UniProt P11473); experiment: qHTS assay to identify small molecule agonists of the vitamin D receptor (VDR) signaling pathway (AID 743222; calls by dose curve)
Method in brief: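 Following 4 h attachment at 37C, VDR-bla cells (2,000 per well) received DMSO-dissolved compounds or controls. After 16 h incubation, LiveBLAzer B/G FRET substrate was added and fluorescence read 2 h later at room temperature.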

[16] = target: Vitamin D3 receptor (Homo sapiens) (UniProt P11473); experiment: qHTS assay to identify small molecule antagonists of the vitamin D receptor (VDR) signaling pathway (AID 743223; active = well fitted inhibition curve with a large enough effect in the signal ratio in the repeat runs, not every such curve was filed as active; the % refers to the signal ratio)
Method in brief: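 Quantitative HTS in VDR-bla reporter cells stimulated with 1alpha,25-dihydroxyvitamin D3, 3 nM final. Compound exposure 16 h, 37C, 5% CO2. Read-out: beta-lactamase FRET substrate fluorescence, 2 h RT.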

[17] = qHTS assay to identify small molecule agonists of the vitamin D receptor (VDR) signaling pathway - cell viability counter screen (AID 743224); also: series mostly up to about 63 µM; nearly all actives have a fitted effect of over 50% in size
Method in brief: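 In parallel with the bla FRET readout, cytotoxicity toward VDR-bla cells after 16 h compound exposure was assessed by CellTiter-Glo, with luminescence recorded after a 30 min room-temperature incubation.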

[18] = target: Bile acid receptor (Homo sapiens) (UniProt Q96RI1); experiment: qHTS assay to identify small molecule antagonists of the farnesoid-X-receptor (FXR) signaling pathway (AID 743217; active = well fitted inhibition curve with a large enough effect in the signal ratio in the repeat runs, not every such curve was filed as active; the % refers to the signal ratio)
Method in brief: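 FRET fluorescence after 2 h room-temperature LiveBLAzer loading gives the readout. Prior step: FXR-bla HEK 293T cells, seeded and incubated 5 h, received test compounds plus 50 uM final CDCA for 16 h at 37 °C.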

[19] = target: Bile acid receptor (Homo sapiens) (UniProt Q96RI1); experiment: qHTS assay to identify small molecule agonists of the farnesoid-X-receptor (FXR) signaling pathway (AID 743220; active = well fitted activation curve with a large enough effect in the signal ratio in the repeat runs, not every such curve was filed as active; the % refers to the signal ratio)
Method in brief: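 FXR-UAS-bla HEK 293T cells carrying a UAS-driven beta-lactamase reporter were plated for 5 h at 37C/5% CO2, then exposed to DMSO-dissolved Tox21 10K compounds for 16 h at 37C. A LiveBLAzer B/G FRET substrate was loaded for 2 h at room temperature before fluorescence reading.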

[20] = qHTS assay to identify small molecule antagonists of the farnesoid-X-receptor (FXR) signaling pathway - cell viability counter screen (AID 743221; active = well fitted cell-killing curve with a large enough effect in the repeat runs, not every such curve was filed as active; also: nearly all actives have a fitted effect of over 50% in size)
Method in brief: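 Cytotoxicity is taken from ATP luminescence (CellTiter-Glo, 30 min, room temperature) in FXR-bla HEK 293T cells previously incubated 16 h at 37 C with compound and chenodeoxycholic acid at 50 uM final.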

Measured: Potency

Sequence of Bile acid receptor (Homo sapiens) (Q96RI1 whole entry, looked up): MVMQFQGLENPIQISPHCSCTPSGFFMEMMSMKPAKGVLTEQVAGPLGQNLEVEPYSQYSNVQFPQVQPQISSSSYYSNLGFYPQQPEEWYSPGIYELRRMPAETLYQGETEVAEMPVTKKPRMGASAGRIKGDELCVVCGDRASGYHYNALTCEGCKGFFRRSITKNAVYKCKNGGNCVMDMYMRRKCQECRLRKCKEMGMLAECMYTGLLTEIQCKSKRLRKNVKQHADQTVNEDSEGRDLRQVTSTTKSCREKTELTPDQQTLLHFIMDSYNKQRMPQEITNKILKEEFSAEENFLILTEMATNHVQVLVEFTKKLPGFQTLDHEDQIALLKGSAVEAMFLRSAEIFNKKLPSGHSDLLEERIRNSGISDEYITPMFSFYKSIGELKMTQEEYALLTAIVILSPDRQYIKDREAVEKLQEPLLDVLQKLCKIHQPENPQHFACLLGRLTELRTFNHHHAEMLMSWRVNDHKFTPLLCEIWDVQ
Sequence of Vitamin D3 receptor (Homo sapiens) (P11473 whole entry, looked up): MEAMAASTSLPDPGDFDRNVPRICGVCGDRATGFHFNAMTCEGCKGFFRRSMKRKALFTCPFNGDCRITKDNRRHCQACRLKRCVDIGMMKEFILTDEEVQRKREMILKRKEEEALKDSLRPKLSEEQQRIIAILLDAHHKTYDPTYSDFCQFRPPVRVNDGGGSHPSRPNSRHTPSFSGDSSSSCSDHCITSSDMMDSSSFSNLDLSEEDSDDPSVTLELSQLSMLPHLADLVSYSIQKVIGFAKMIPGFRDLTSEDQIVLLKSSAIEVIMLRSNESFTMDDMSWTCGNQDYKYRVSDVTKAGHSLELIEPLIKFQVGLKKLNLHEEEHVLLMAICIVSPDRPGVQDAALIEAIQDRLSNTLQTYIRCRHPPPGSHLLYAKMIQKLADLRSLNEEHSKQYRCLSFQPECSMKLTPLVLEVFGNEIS
Sequence of Aryl hydrocarbon receptor (Homo sapiens) (P35869 whole entry, looked up): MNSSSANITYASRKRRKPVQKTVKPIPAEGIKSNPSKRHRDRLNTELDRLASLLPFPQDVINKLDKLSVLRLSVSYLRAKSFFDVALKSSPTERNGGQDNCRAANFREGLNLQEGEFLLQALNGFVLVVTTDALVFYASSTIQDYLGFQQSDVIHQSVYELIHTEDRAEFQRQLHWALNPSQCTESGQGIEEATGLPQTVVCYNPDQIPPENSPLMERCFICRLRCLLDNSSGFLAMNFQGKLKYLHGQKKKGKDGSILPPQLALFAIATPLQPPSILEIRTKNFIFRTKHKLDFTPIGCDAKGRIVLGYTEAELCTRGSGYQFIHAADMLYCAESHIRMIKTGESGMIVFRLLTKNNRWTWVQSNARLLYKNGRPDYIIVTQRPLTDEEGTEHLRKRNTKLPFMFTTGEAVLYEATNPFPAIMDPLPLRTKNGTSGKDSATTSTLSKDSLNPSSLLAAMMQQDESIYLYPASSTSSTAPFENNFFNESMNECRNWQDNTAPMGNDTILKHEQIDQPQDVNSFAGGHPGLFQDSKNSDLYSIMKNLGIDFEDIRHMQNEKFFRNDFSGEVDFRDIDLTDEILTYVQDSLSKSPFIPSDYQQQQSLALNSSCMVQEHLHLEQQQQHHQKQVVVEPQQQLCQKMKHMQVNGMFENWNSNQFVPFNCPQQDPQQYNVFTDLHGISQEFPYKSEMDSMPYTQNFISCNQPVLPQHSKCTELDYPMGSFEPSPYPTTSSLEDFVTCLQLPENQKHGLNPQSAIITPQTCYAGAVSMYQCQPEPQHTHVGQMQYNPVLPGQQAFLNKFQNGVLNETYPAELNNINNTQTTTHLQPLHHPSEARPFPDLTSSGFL
Sequence of Peroxisome proliferator-activated receptor gamma (Homo sapiens) (P37231 whole entry, looked up): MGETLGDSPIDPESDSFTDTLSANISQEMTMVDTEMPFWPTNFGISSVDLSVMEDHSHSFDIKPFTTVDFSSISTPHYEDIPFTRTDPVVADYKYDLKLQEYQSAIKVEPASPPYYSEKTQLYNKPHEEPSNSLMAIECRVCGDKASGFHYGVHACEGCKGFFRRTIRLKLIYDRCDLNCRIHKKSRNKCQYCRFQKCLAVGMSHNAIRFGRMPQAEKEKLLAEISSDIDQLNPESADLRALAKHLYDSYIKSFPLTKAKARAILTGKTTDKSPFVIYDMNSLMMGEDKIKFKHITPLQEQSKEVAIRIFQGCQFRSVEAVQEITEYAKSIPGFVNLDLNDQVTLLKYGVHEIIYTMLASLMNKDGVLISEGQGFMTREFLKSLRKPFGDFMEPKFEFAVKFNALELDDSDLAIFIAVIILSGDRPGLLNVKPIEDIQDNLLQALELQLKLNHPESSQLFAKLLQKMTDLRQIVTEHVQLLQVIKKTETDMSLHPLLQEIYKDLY
Sequence of Peroxisome proliferator-activated receptor delta (Homo sapiens) (Q03181 whole entry, looked up): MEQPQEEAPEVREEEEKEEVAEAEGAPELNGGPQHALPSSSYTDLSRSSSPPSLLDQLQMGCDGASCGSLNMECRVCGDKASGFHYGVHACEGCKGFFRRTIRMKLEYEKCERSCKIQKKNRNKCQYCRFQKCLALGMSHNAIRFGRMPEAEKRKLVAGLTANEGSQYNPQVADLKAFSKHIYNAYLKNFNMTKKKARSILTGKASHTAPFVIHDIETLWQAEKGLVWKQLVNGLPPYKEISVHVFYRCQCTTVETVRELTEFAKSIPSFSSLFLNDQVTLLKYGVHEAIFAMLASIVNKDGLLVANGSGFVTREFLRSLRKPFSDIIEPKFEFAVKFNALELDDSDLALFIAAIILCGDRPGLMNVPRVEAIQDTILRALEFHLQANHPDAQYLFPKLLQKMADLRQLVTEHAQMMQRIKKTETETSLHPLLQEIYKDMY

CCC(=O)c1ccc(Cl)cc1
not listed: [18] | [19] | [20]
inactive: all other assays above

COc1ccc(C=O)cc1O
not listed: [15] | [16]
inactive: all other assays above

COc1ccc(CN2CCNCC2)c(OC)c1OC
not listed: [9] | [15] | [16] | [19]
inactive: all other assays above

N=C(N)[Se]
not listed: [9] | [12] | [13] | [15] | [16] | [18] | [19] | [20]
inactive: all other assays above

CC(=NC#N)N(C)Cc1ccc(Cl)nc1
not listed: [13] | [15] | [18] | [19]
inactive: all other assays above

BrCc1ccc(Br)cc1
not listed: [9] | [17]
inactive: all other assays above

C#CCOC(=O)/C=C(C)/C=C/CC(C)CCCC(C)C (stereo unspecified)
not listed: [12] | [13] | [17]
inactive: all other assays above

CCC1(c2cccc(O)c2)CCCCN(C)C1 (stereo unspecified)
not listed: [16] | [18] | [19]
inactive: all other assays above
